Reference: PubChem BioAssay (Tox21)
Where “and” joins values, the source holds several entries; their conditions need not be identical. Identical values can stand only once. Records with an inconclusive call do not appear. Calls of active or inactive are those of the source. Calls follow the shape of the full dose curve.

test: qHTS assay for small molecule disruptors of the mitochondrial membrane potential - cell viability (AID 720634); conditions: HepG2 viability, ATP luminescence (CellTiter-Glo), 1 h; series mostly up to 83.2 µM; activity change, negative = cytotoxicity: at the top concentration; also: nearly all actives have a fitted effect of over 20% in size;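 as to activity change, negative = cytotoxicity: human HepG2 liver cancer cells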
Text: U.S. Tox21 Program National Center for Advancing Translational Sciences [NCATS] NIH Chemical Genomics Center [NCGC] U.S. Environmental Protection Agency [EPA] National Institutes of Environmental Health Sciences [NIEHS] National Toxicology Program [NTP] U.S. Food and Drug Administration [FDA] Tox21 Assay Overview: Mitochondrial membrane potential (MMP), one of the parameters for mitochondrial function, is generated by mitochondrial electron transport chain that creates an electrochemical gradient by a series of redox reactions. This gradient drives the synthesis of ATP, a crucial molecule for various cellular processes. Measuring MMP in living cells is commonly used to assess the effect of chemicals on mitochondrial function; decreases in MMP can be detected using lipophilic cationic fluorescent dyes. […] The dye accumulates in the mitochondria of healthy cells as aggregates, with red fluorescence. The mitochondrial potential decreases and the dye could not accumulate in the mitochondria and remains in the cytoplasm in monomers, with green fluorescence. In addition to the mitochondrial potential assay, these cells were also used to test the cytotoxicity by determining the cell viability in the culture based on the quantitation of ATP present. The cytotoxicity was measured in the same assay well of MMP assay.
Tox21 Assay Protocol Summary: 2,000 HepG2 cells in 5 uL/well were dispensed into black, clear-bottom 1536-well plates using a Multidrop Combi (Thermo Scientific) dispenser. The assay plates were incubated for an overnight at 37 C to allow cells to attach to the wells, followed by the transfer of 23 nL compound or DMSO vehicle by a pin tool (Kalypsys). The plates were incubated for 1 hr at 37 C and 5% CO2, followed by the addition of 5 uL of 2X m-MPI dye into each well using Flying Reagent Dispenser (Aurora Discovery) and then CellTiter-Glo reagent was added at 4 uL/well and incubated 30 min at room temperature. Then luminescence intensity was quantified on a ViewLux CCD-based plate reader.
% is scaled to controls: 0 for no effect and ±100 for the full control effect; potency is read from the fitted curve at half-maximal effect.

Row | SMILES | Potency | activity change, negative = cytotoxicity
1 | CCCCCCCC[P+](CCCCCCCC)(CCCCCCCC)CCCCCCCC | 21.6 µM (active) | –
2 | Cc1cc(N)c(S(=O)(=O)O)cc1Cl | – | 6.44% [at 95.3 µM] (inactive)
3 | CCCCCOC(=O)CCCC | – | 16.6% (inactive)
4 | CCCCCCCCOc1ccccc1C(=O)Nc1ccc(C(=O)OCC[N+](C)(CC)CC)cc1 | – | -15.6% (inactive)
5 | Fc1ccc([C@@H]2CCNC[C@H]2COc2ccc3c(c2)OCO3)cc1 | – | 7.75% (inactive)
6 | O=Cc1cc(O)ccc1Br | – | -5.15% [at 95.3 µM] (inactive)
7 | OC1(c2ccc(Cl)c(C(F)(F)F)c2)CCN(CCCC(c2ccc(F)cc2)c2ccc(F)cc2)CC1 | – | -19.1% (inactive)
8 | C[n+]1cc2c3c(ccc2c2ccc4cc5c(cc4c21)OCO5)OCO3 | 11.9 µM (active) | –
9 | NC(=O)N1C(=O)C(C(=O)c2cc(Cl)cs2)c2cc(F)c(Cl)cc21 (stereo not given) | 0.217 µM (active) | –
10 | CCC(C)(C)C1CCCCC1OC(C)=O (stereo not given) | – | 14.3% (inactive)
11 | C1CCCC1 | – | 4.75% (inactive)
12 | C[C@]12CCC(=O)C=C1CC[C@@H]1[C@@H]2[C@@H](O)C[C@@]2(C)[C@H]1CC[C@]2(O)C(=O)COC(=O)CCC(=O)O | – | 9.23% (inactive)
13 | Oc1c(Cl)cc(Cl)c2cccnc12 | – | 10.5% (inactive)
14 | COc1ccc(-c2ccc3cc(C(=O)O)ccc3c2)cc1C12CC3CC(CC(C3)C1)C2 | – | 3.03% (inactive)
15 | O=[N+]([O-])c1ccccc1Nc1ccccc1 | – | -18.1% (inactive)
16 | Oc1ccc(N=Nc2ccccc2)cc1 | 6.95 µM (active) | –
17 | CSc1ccc(/C=C2/C(C)=C(CC(=O)O)c3cc(F)ccc32)cc1 | – | 11.9% (inactive)
18 | CCC(N)(CO)CO | – | 9.78% [at 95.3 µM] (inactive)
19 | O=c1[nH]sc2ccccc12 | – | 26.2% (inactive)
20 | CCCCCCCCCCC=O | – | -3.62% [at 95.3 µM] (inactive)

Row | SMILES | Potency | activity change, negative = cytotoxicity
21 | O=C(O)c1c(Cl)cccc1Cl | – | 2.19% (inactive)
22 | Oc1cccc2cc3cccc(O)c3c(O)c12 | – | 5.78% [at 95.3 µM] (inactive)
23 | CC(=O)OCC(C)OC(C)=O (stereo not given) | – | 9.45% (inactive)
24 | C[C@H]1[C@H]2CC[C@H]3[C@@H]4CC=C5C[C@@H](N(C)C)CC[C@]5(C)[C@H]4CC[C@]23CN1C | – | 7.84% (inactive)
25 | N/C(=N\N=C\c1ccc(Cl)cc1)N/N=C/c1ccc(Cl)cc1 | – | -11.1% (inactive)
26 | CCCCCCCCOC(=O)c1ccc(O)cc1 | 24.3 µM (active) | –
27 | CCCCCCCCCCCCCCCC(=O)OC[C@H](O)[C@H]1OC(=O)C(O)=C1O | inactive | –
28 | Cc1ccc(O)c(C(C)(C)C)c1 | 27.3 µM (active) and 54.5 µM (active) | –
29 | NNc1nc(-c2ccccc2)cs1 | – | -20% [at 95.3 µM] (inactive)
30 | CC/C(=C(\c1ccc(O)cc1)c1ccc(OCCN(C)C)cc1)c1ccccc1 | 68.7 µM (active) | –
31 | OCCCCCCCCCCCCBr | – | -7.56% [at 95.3 µM] (inactive)
32 | CCCCCCCCCCCCc1ccc(O)cc1 | – | -17.4% (inactive)
33 | O=[N+]([O-])c1cc([N+](=O)[O-])c2ccc(S(=O)(=O)O)cc2c1O | – | 6.82% (inactive)
34 | CN(C)c1ccc(SC#N)cc1 | – | 7.43% (inactive)
35 | CC(=O)S[C@@H]1CC2=CC(=O)CC[C@]2(C)[C@H]2CC[C@@]3(C)[C@@H](CC[C@@]34CCC(=O)O4)[C@H]12 | inactive | –
36 | CCCCCCCCCCCC[N+](C)(C)CCCCCCCCCCCC | 30.6 µM (active) | –
37 | OCCN(CCO)c1nc(N2CCCCC2)c2nc(N(CCO)CCO)nc(N3CCCCC3)c2n1 | – | -12.1% (inactive)
38 | CCc1cc(SCc2sc(-c3ccc(C(F)(F)F)cc3)nc2CN2CCN(c3ccc(OC)cc3)CC2)ccc1OCC(=O)O | – | -18.3% (inactive)
39 | COc1ccc(C(=O)/C(Br)=C\C(=O)O)cc1 | inactive | –
40 | Nc1ccc2cc(S(=O)(=O)O)cc(O)c2c1N=Nc1ccccc1C(F)(F)F | – | -15.5% (inactive)
